KB-3-1 tox: KB-3-1 parental cell cytotoxicity. 400,000 compounds, 1.4% hits. AID 1347075. Potency, µM (titrated, usually from 46.1 µM), usual class: cytotoxic. KB-3-1 viability, CellTiter-Glo ATP luminescence, 72 h; also: % is scaled to controls: 0 for no effect and ±100 for the full control effect; nearly all actives have a fitted effect of over 60% in size
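Here the drug-naive KB-3-1 line serves as comparator for MDR sub-line selectivity; cells received compound titrations, 72 h at 37 °C, then CellTiter-Glo readout.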
MCF10A rereplic: inducers of DNA re-replication in MCF 10A breast cells | AID 624296 | Potency, µM (doses to about 46.1 µM), without a hit: top-dose activity, positive = re-replication, usual class: activators | MCF 10A DNA re-replication, Hoechst nuclear intensity, 48 h | 350,000 compounds, 2.9% hits; also: % of control where 0% means no effect; nearly all actives have a fitted effect of over 50% in size
HT1080 IDH1KD tx: toxicity to HT-1080 IDH1 knockdown cells (counter line). Potency, µM (top dose mostly 46.1 µM), inactives show top-dose activity, negative = toxicity, usual class: cytotoxic. 360,000 compounds, 2% hits. HT-1080 IDH1 knockdown viability, ATP luminescence, 48 h;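 also: 0% = DMSO wells and -100% = cell-free medium wells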
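% activity derives from luminescence (CellTiter-Glo), normalised to DMSO and no-cell wells. HT-1080-IDH1KD cells, 750/well, had 48 h compound exposure at 37 °C.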
HT1080-NT tox: kills 2HG-producing HT-1080-NT fibrosarcoma cells; HT-1080-NT fibrosarcoma viability, CellTiter-Glo ATP luminescence, 48 h; Potency, µM (highest dose often 46.1 µM), inactives show top-dose activity, negative = less viability, hits mostly cytotoxic; 360,000 compounds, 1.6% hits;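 also: NT is the 2HG producing partner of a matched IDH1 knockdown line; 0% = DMSO-treated cells and -100% = media-only wells without cells; nearly all actives have a fitted effect of over 55% in size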
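Toxicity toward the 2HG-producing NT line was scored as %Activity, normalised to DMSO and no-cell wells, from CellTiter-Glo luminescence after 48 hours' treatment.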
KB-V1 MDR tox: KB-V1 MDR subline cytotoxicity. KB-V1 MDR cells viability, CellTiter-Glo, 72 h. Potency, µM (doses to about 46.1 µM), hits mostly cytotoxic. 400,000 compounds, 3.4% hits. AID 1347076; also: % is scaled to controls: 0 for no effect and ±100 for the full control effect; nearly all actives have a fitted effect of over 60% in size
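Potencies derive from concentration-effect curves fitted to normalized luminescence (CellTiter-Glo) of KB-V1 cells treated for 72 h at 37 degrees C in phenol-red-free DMEM containing 10% FBS.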
SW480 rereplic: inducers of DNA re-replication in SW480 colon cancer cells; 340,000 compounds, 1.8% hits; SW480 DNA re-replication, Hoechst DNA content imaging, 48 h; Potency, µM (series often up to 46.1 µM), inactives show at the highest dose re-replication activation, actives largely listed as activators; also: % of control where 0% means no effect; nearly all actives have a fitted effect of over 55% in size
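SW480 cells exposed to compounds for 48 hr at 37 C, 5% CO2, then Hoechst-stained 40 min. Nuclear DNA content imaged by fluorescence scanning (405 nm excitation, 500-530 nm emission); re-replication scored as increased high-intensity nuclei.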
* hit, by the source's call; i = inactive; ? = inconclusive; · = no result shown; [ ] = another dose, or the depositor's remark. This is a sample that favours compounds with a hit; in the whole collection about 7.9% have one here. Calls follow the shape of the dose curve; as a rule, active = well fitted curve in the direction sought with a large enough effect; inconclusive = small, poorly fitted or top-dose-only effect, or another doubt; inactive = no such curve, though single readings can be large; an effect the other way counts as inactive or inconclusive. Potency is read from the fitted curve at half-maximal effect.

SMILES	KB-3-1 tox	MCF10A rereplic	HT1080 IDH1KD tx	HT1080-NT tox	KB-V1 MDR tox	SW480 rereplic
COc1ccc(-c2sc3cc4c(cc3c2C#CC2(O)CCCCC2)OCO4)cc1	i	23µM*	-25%	-20%	i	-2%
Cc1ccc2[nH]c3c(c2c1)CCCC3NC(=O)CCl (centres undefined)	i	21µM*	9.2µM*	1.3µM*	?	8.2µM*
CN(Cc1ccccc1)Cc1nc2c(c(=O)n(C)c(=O)n2C)n1CCc1ccccc1	i	7%	0%	13%	i	-2%
COc1ccc(-c2csc(C(C)(O)c3ccc(F)c(F)c3)n2)cn1 (centres undefined)	i	·	?	?	i	·
CCCNC(=O)C1CCC(Cn2c(=O)c3sccc3n(CC(=O)N3CCC(C)CC3)c2=O)CC1 (centres undefined)	i	·	·	·	i	·
C#CCN(C[C@@H]1[C@@H](OC(=O)NCCCCCC)[C@@H](OC(=O)NCCCCCC)Cn2c(=O)ccc(=O)n21)S(=O)(=O)c1ccc(C)cc1	?	·	4.1µM*	4.6µM*	i	·
CC(=O)NC(c1ccccc1)c1nc(/C=C/c2ccccc2)cs1 (centres undefined)	i	·	3%	0%	i	·
Cc1ccc(CNc2ccc(-c3nc(-c4ccco4)no3)cc2[N+](=O)[O-])cc1	i	·	·	·	i	·
COCCCN1C(=O)C(CC(=O)NC2CCCCC2)CC(C(=O)N(C)C)=C1C (centres undefined)	?	·	12%	2%	i	·
CC(C)CC(N)c1csc(Nc2cc(Oc3ccccc3)ncn2)n1 (centres undefined)	i	·	-24%	21µM*	?	·
CCCn1nc(NC(C)=O)c2cc3cccc(C)c3nc21	i	18µM*	15%	3%	i	18µM*
COC(=O)c1cc2oc3ccccc3c2n1CC(=O)Nc1ccc(Cl)cc1F	i	·	·	·	i	·
CCOc1cc(CNCCO)cc(Br)c1OCc1ccc(Cl)cc1Cl	?	?	21µM*	?	?	?
CCCC(=O)Nc1nnc(S(=O)(=O)N(C)Cc2ccc(Cl)cc2)s1	i	·	·	·	i	·
O=C(NCc1ccco1)C1CCCN(c2nnc(-n3cccc3)s2)C1 (centres undefined)	i	16%	?	2.6µM*	i	22%
Cc1nc2ncccn2c1-c1csc(Nc2ccccc2)n1	i	11%	-10%	0%	i	-8%
COc1ccc(/C=C/C(=O)c2ccc3c(c2)OCO3)cc1OC	i	?	-7%	1%	?	?
Cc1csc(C)[n+]1CCC1CCCCC1	?	·	·	·	i	·
CCOC(=O)c1[nH]c2c(c1C)C(=O)CC(c1ccc(F)cc1)C2 (centres undefined)	?	?	2.9µM*	2.1µM*	?	?
S=C(Nc1ccccc1)Nc1nc2ccccc2n1CCOc1ccccc1	i	?	?	?	15µM*	?
Cc1ccc2nc(NC(=O)C3CCN(c4ncnc5sc(C)c(C)c45)CC3)sc2c1	·	23µM*	-2%	-5%	·	23%
COCCNc1nc2c(c(=O)n(C)c(=O)n2C)n1CCCc1ccccc1	i	·	-1%	1%	16µM*	·
Cc1ccc(NC(=O)CCN2CCN(CCO)CC2)cc1C	i	·	·	·	?	·
CCCn1nc(NC(=O)CC(C)C)c2cc3cccc(C)c3nc21	i	10µM*	1%	0%	i	10µM*
O=C1C(=O)C(Cl)=C(Cl)C(Cl)=C1Cl	i	·	9%	27%	i	·
CN(CC(=O)Nc1ccc(OC(F)(F)F)cc1)C(=O)c1ccccc1SCC(=O)N1CCCC1	16µM*	-8%	-1%	2%	7.3µM*	-1%

Compound activity deposited in PubChem by National Center for Advancing Translational Sciences (NCATS).
